# Screen size: about 5,500 compounds; about 2,000 (36%) were called active. About 18% were inconclusive and are not listed. Some of the results follow. Unmarked numbers belong to inactive results. No stated cut-off is given here; in the data, active means normalized growth mostly below about 0.91 (no sharp cut-off); inconclusive means no clear call, values can overlap the other calls; inactive means mostly above about 0.92.
# Assay: chemical genetic growth profiling, strain panel (AID 1159580);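 further: tested at 20 µM; growth read once vehicle control cultures reached saturation at 30 °C; 1 = growth at the plate median or of vehicle wells; lower values mean less growth of the strain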
# Settings: S. cerevisiae deletion strains, growth OD
compound,measurement,setting,value
O=C(NNC(=O)c1csc(-c2cccs2)n1)c1ccc(C(F)(F)F)cc1,normalized growth,"locus YAR019C, strain CDC15, hits give low values",0.972
same,normalized growth,"locus YBL105C, strain PKC1, hits give low values",0.967
same,normalized growth,"locus YBR135W, strain CKS1, hits give low values",0.955
same,normalized growth,"locus YBR136W, strain MEC1, hits give low values",0.979
same,normalized growth,"locus YBR160W, strain CDC28, hits give low values",0.965
same,normalized growth,"locus YDL017W, strain CDC7, hits give low values",0.961
same,normalized growth,"locus YDL028C, strain MPS1, hits give low values",0.958
same,normalized growth,"locus YDL101C, strain DUN1, hits give low values",0.901 (active)
same,normalized growth,"locus YDL108W, strain KIN28, hits give low values",0.972
same,normalized growth,"locus YDL132W, strain cdc53, hits give low values",0.946
same,normalized growth,"locus YDL214C, strain PRR2, hits give low values",0.657 (active)
same,normalized growth,"locus YDR052C, strain DBF4, hits give low values",0.964
same,normalized growth,"locus YDR054C, strain cdc34, hits give low values",0.961
same,normalized growth,"locus YDR226W, strain ADK1, hits give low values",0.967
same,normalized growth,"locus YDR477W, strain SNF1, hits give low values",0.572 (active)
same,normalized growth,"locus YER123W, strain YCK3, hits give low values",0.75
same,normalized growth,"locus YER133W, strain GLC7, hits give low values",0.863
same,normalized growth,"locus YFL009W, strain cdc4, hits give low values",0.967
same,normalized growth,"locus YFL029C, strain CAK1, hits give low values",0.959
same,normalized growth,"locus YFR003C, strain YPI1, hits give low values",0.964
same,normalized growth,"locus YFR019W, strain FAB1, hits give low values",0.99
same,normalized growth,"locus YFR028C, strain CDC14, hits give low values",0.949
same,normalized growth,"locus YGR040W, strain KSS1, hits give low values",0.832
same,normalized growth,"locus YGR052W, strain FMP48, hits give low values",0.779
same,normalized growth,"locus YGR092W, strain DBF2, hits give low values",0.154 (active)
same,normalized growth,"locus YHR030C, strain SLT2, hits give low values",0.198 (active)
same,normalized growth,"locus YHR079C, strain IRE1, hits give low values",0.181 (active)
same,normalized growth,"locus YHR082C, strain KSP1, hits give low values",0.838
same,normalized growth,"locus YHR205W, strain SCH9, hits give low values",0.695
same,normalized growth,"locus YIL147C, strain SLN1, hits give low values",0.973
same,normalized growth,"locus YJL095W, strain BCK1, hits give low values",0.345 (active)
same,normalized growth,"locus YJL128C, strain PBS2, hits give low values",0.948
same,normalized growth,"locus YJL157C, strain FAR1, hits give low values",0.612 (active)
same,normalized growth,"locus YJR016C, strain ILV3, hits give low values",0.969
same,normalized growth,"locus YJR066W, strain TOR1 (second series), hits give low values",0.14 (active)
same,normalized growth,"locus YJR066W, strain TOR1, hits give low values",0.486
same,normalized growth,"locus YKL048C, strain ELM1, hits give low values",0.91
same,normalized growth,"locus YKL067W, strain YNK1, hits give low values",0.713 (active)
same,normalized growth,"locus YKL101W, strain HSL1, hits give low values",0.59 (active)
same,normalized growth,"locus YKL193C, strain SDS22, hits give low values",0.963
same,normalized growth,"locus YKL203C, strain TOR2, hits give low values",0.913
same,normalized growth,"locus YLR113W, strain HOG1, hits give low values",0.677 (active)
same,normalized growth,"locus YLR133W, strain CKI1, hits give low values",0.592 (active)
same,normalized growth,"locus YLR403W, strain SFP1, hits give low values",0.884
same,normalized growth,"locus YML070W, strain DAK1, hits give low values",0.887
same,normalized growth,"locus YMR001C, strain CDC5, hits give low values",0.949
same,normalized growth,"locus YMR205C, strain PFK2 (second series), hits give low values",0.666 (active)
same,normalized growth,"locus YMR277W, strain FCP1, hits give low values",0.957
same,normalized growth,"locus YNL006W, strain LST8, hits give low values",0.96
same,normalized growth,"locus YNL020C, strain ARK1, hits give low values",0.492 (active)
same,normalized growth,"locus YNL161W, strain CBK1, hits give low values",0.959
same,normalized growth,"locus YNL183C, strain NPR1, hits give low values",0.5 (active)
same,normalized growth,"locus YNL207W, strain RIO2, hits give low values",0.955
same,normalized growth,"locus YNL222W, strain SSU72, hits give low values",0.963
same,normalized growth,"locus YNL307C, strain MCK1 (second series), hits give low values",0.286 (active)
same,normalized growth,"locus YOL078W, strain AVO1, hits give low values",0.966
same,normalized growth,"locus YOL136C, strain PFK27, hits give low values",0.805
same,normalized growth,"locus YOR061W, strain CKA2, hits give low values",0.821
same,normalized growth,"locus YOR119C, strain RIO1, hits give low values",0.877
same,normalized growth,"locus YOR231W, strain MKK1, hits give low values",0.29 (active)
same,normalized growth,"locus YOR329C, strain SCD5, hits give low values",0.959
same,normalized growth,"locus YPL031C, strain PHO85, hits give low values",0.512 (active)
same,normalized growth,"locus YPL153C, strain RAD53, hits give low values",0.57 (active)
same,normalized growth,"locus YPL204W, strain HRR25, hits give low values",0.723
same,normalized growth,"locus YPL209C, strain IPL1, hits give low values",0.964
same,normalized growth,"locus YPL256C, strain CLN2, hits give low values",0.558 (active)
same,normalized growth,"locus YPR025C, strain CCL1, hits give low values",0.954
same,normalized growth,"locus YPR106W, strain ISR1, hits give low values",0.959
same,normalized growth,"locus YPR111W, strain DBF20, hits give low values",0.974
same,normalized growth,"strain NNK1, hits give low values",0.974
same,normalized growth,"strain TSCII, hits give low values",0.943

# Source: PubChem BioAssay AID1159580 (chemical genetic matrix, 2015)
